Measurements: PubChem BioAssay (NCI)
“And” between values parts separate entries of the source, which are not always exact repeats. Equal values may be shown once. The panel holds about 83,000 compounds, 20% with a hit somewhere; the sample as a whole holds those more often.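 Results are percent growth after 48 hours of single-concentration exposure. 100 means growth as in untreated cells, lower positive values show inhibition; negative values down to -100 show cell death.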 The source made the active and inactive calls.

What follows are compounds tested on SK-OV-3 ovarian (assay: NCI-60 one-dose screen, 48 h (100 = growth as untreated, 0 = no growth, -100 = all killed)). Conditions: 10 µM unless noted.
Experimental: Growth inhibition of the SK-OV-3 human tumor cell line is measured as a screen for anti-cancer activity. Cells are grown in 96 well plates and exposed to the test compound for 48 hours. Compounds are tested at a single concentration, which is 10^-5 M for most compounds. The reported endpoint is percent growth (GI% or GIPRCNT), where numbers from 0 - 100% represent growth inhibition, and numbers from -100% - 0 represent cell death. For example, a value of 40 represents 60% growth inhibition. A value of 0 means no net growth occurred over the course of the experiment. A value of -40 indicates 40% of cells at the beginning of the experiment died by the end of the experiment. A value of -100 means all cells are dead at the end of the experiment.
NCI-60 Human Tumor Cell Lines Screen was performed using the standard one-dose NCI protocol, which is described in more detail at https://dtp.cancer.gov/discovery_development/nci-60/default.htm.
Compounds with GIPRCNT values below 10 were considered active. Activity score was based on GIPRCNT using the following formula: […]
Score is 0 for GIPRCNT values of 100 or above, 50 for GIPRCNT values of 0, and 100 for GIPRCNT values of -100.

Row | Compound | growth
1 | Oc1c(Cl)cc(Cl)cc1Sc1cc(Cl)cc(Cl)c1O | 74.6% (inactive) and 96.4% (inactive)
2 | Nc1ccccc1Nc1ccccc1 | 114% (inactive) and 106% (inactive)
3 | C/C(=N\NC(=O)c1ccncc1)c1ccccc1O | 45.6% (inactive) and 38.4% (inactive)
4 | CC(O)Cn1cnc2c1c(=O)n(C)c(=O)n2C (stereo not given) | 103% (inactive)
5 | COc1cc(/C=N/Nc2nc3c([nH]2)c(=O)n(C)c(=O)n3C)ccc1O | 104% (inactive) and 109% (inactive)
6 | CN(C)CCCN1c2ccccc2Sc2ccc(Cl)cc21 | 24.1% (inactive) and 76.5% (inactive)
7 | CNC(=O)c1cc(Oc2ccc(NC(=O)Nc3ccc(Cl)c(C(F)(F)F)c3)cc2)ccn1 | -20.9% (active) and 12.5% (inactive)
8 | Nc1nc2ncc(CNc3ccc(C(=O)N[C@@H](CCc4nn[nH]n4)C(=O)O)cc3)nc2c(=O)[nH]1 | 103% (inactive) and 104% (inactive)
9 | N#CCCOc1ccccc1 | 97% (inactive)
10 | COC(=O)[C@H]1CCCN1C(=O)C1CCCN1C(=O)[C@@H](Cc1ccccc1)NC(=S)Nc1cc(C(F)(F)F)cc(C(F)(F)F)c1 (stereo not given in full) | 128% (inactive) and 109% (inactive)
11 | NC(=O)c1ccccc1OCC(O)CO (stereo not given) | 109% (inactive)
12 | COc1cc2nc(N3CCN(C(=O)C4COc5ccccc5O4)CC3)nc(N)c2cc1OC (stereo not given) | 114% (inactive) and 103% (inactive) and 105% (inactive)
13 | CC1=C(/C=C/C(C)=C/C=C/C(C)=C/C(=O)O)C(C)(C)CCC1 | 72% (inactive) and 90.2% (inactive) and 101% (inactive)
14 | Nc1cc(-c2cccc(OC(F)(F)F)c2)nc2ccc(N3CCCC3)cc12 | 36% (inactive) and 5.93% (active)
15 | NC(=O)C1CC2C=CC1C2 (stereo not given) | 111% (inactive) and 121% (inactive)
16 | CNC(=O)c1ccc(C)c(-n2c(C)cc(OCc3ccc(F)cc3F)c(Br)c2=O)c1 | 76.4% (inactive) and 91.3% (inactive)
17 | CN1CCN(c2ccc3nc(-c4c(N)c5c(F)cccc5[nH]c4=O)[nH]c3c2)CC1 | 1.69% (active) and 24.6% (inactive)
18 | N#CC(C#N)=C/C=C/c1cccc([N+](=O)[O-])c1 | 55.6% (inactive) and 35.8% (inactive)
19 | O=C1OC(Oc2ccc(Br)cc2)(c2ccccc2)c2ccccc21 (stereo not given) | 96.1% (inactive) and 110% (inactive)
20 | COc1ccccc1C(C)=O | 103% (inactive) and 102% (inactive)

Row | Compound | growth
21 | NS(=O)(=O)c1cc2c(cc1Cl)NC(C(Cl)Cl)NS2(=O)=O (stereo not given) | 106% (inactive) and 114% (inactive)
22 | O=C(N/N=C/c1ccccc1)N/N=C/c1ccccc1 | 106% (inactive) and 111% (inactive)
23 | NC(=O)NO | 107% (inactive) and 56.4% (inactive)
24 | CC1=C(/C=C/C(C)=C/C=C/C(C)=C/C(=O)Nc2ccc(O)cc2)C(C)(C)CCC1 | 69.3% (inactive)
25 | Oc1nc(NCCc2ccccc2)sc1/C=C1\C=Nc2ncccc21 | 2.11% (active) and 27% (inactive)
26 | CCN(CC)CCC(CNc1ccnc2cc(Cl)ccc12)c1ccc(OC)cc1 (stereo not given) | 92.7% (inactive) and 78.5% (inactive)
27 | CCN(CC)C(=O)c1cccnc1 | 109% (inactive)
28 | O=C=NC(c1ccccc1)(c1ccccc1)c1ccccc1 | 89.1% (inactive)
29 | COc1ccccc1NC(=O)OCC#CCOC(=O)Nc1ccccc1OC | 104% (inactive) and 94.8% (inactive)
30 | CCN(CC)CCOc1ccc(/C=N/Nc2nc3c([nH]2)c(=O)n(C)c(=O)n3C)cc1 | 106% (inactive) and 107% (inactive)
31 | O=C(O)C1(C(=O)O)CCC1.[NH2-].[NH2-].[Pt+2] | 104% (inactive) and 107% (inactive)
32 | Cc1nn(-c2ccccc2)nc1C(=O)Nc1ccccc1C(=O)NCC1CC1 | 99% (inactive) and 91% (inactive)
33 | COc1ccc2nc(Cl)cc(C)c2c1 | 107% (inactive) and 124% (inactive)
34 | O=[N+]([O-])c1ccc2nc3c4ccccc4c4ccccc4c3nc2c1 | 100% (inactive)
35 | c1ccc(NCc2ccc3c(c2)OCO3)cc1 | 92.4% (inactive) and 99.3% (inactive)
36 | COc1cc2c(c(OC)c1OC)-c1ccc(OC)c(=O)cc1[C@@H](NC(C)=O)CC2 | 13.8% (inactive) and 25.8% (inactive) and 36.1% (inactive)
37 | CC(=O)NC(Cc1ccccc1)C(=O)Oc1ccc2ccccc2c1 (stereo not given) | 91.5% (inactive)
38 | CCN(CC)CCNc1cc(-c2cccc(OC(F)(F)F)c2)nc2ccc(N3CCCC3)cc12 | 52.6% (inactive) and 10.9% (inactive) and 53.6% (inactive)
39 | CCN(CC)CCCC(C)N(Cc1ccccc1)CC(O)c1ccc(Cl)cc1 (stereo not given) | 94.4% (inactive) and 102% (inactive)
40 | Nc1ncnc2c1ncn2C1CC(O)C(CO)O1 (stereo not given) | 105% (inactive) and 110% (inactive)
